# Results as given in PubChem BioAssay AID2284330 (EPA ToxCast).
# Inconclusive results are not listed. Activity calls are given as the source filed them. Rule for the calls: active = hit-call score of the fitted dose curve at least 0.9, where 1 is the maximum; inconclusive = response in the unintended direction; inactive = score below 0.9.
# System: frog Glucocorticoid Receptor (GR), gene 397897
# Test: ATG_frGR_EcoTox2: Attagene TRANS-FACTORIAL EcoTox-2 HepG2 Assay for frog Glucocorticoid Receptor (GR)
# Protocol: ATG_EcoTox2 is a cell-based, multiplexed assay created by modifying the existing Attagene TRANS-FACTORIAL system to include a panel of nuclear receptors from some or all the following species: human (Homo sapiens), african clawed frog (Xenopus laevis), rainbow trout (Oncorhynchus mykiss), japanese medaka (Oryzias latipes), and zebrafish (Danio rerio). The ECOTOX2-FACTORIAL format uses HepG2, a human liver cell line, with measurements taken at 24 hours after chemical dosing in a 24-well plate. ATG_frGR_EcoTox2 is one of 29 assay components calculated in the ATG_EcoTox2 assay. It is designed to make measurements of mRNA induction, a form of inducible reporter, as detected with fluorescence intensity signals by Reverse transcription polymerase chain reaction (RT-PCR) and Capillary electrophoresis technology.The assay endpoint ATG_frGR_EcoTox2 was analyzed in the positive analysis fitting direction relative to DMSO as the negative control and baseline of activity. Using a type of inducible reporter, measures of mRNA for gain-of-signal activity can be used to understand the reporter gene at the transcription factor-level as they relate to the gene for glucocorticoid receptor. Furthermore, this assay endpoint can be referred to as a primary readout, because this assay has produced multiple assay endpoints where this one serves a reporter gene function. To generalize the intended target to other relatable targets, this assay endpoint is annotated to the nuclear receptor intended target family, where the subfamily is steroidal.
# Human liver HepG2 cells are transiently transfected with multiple reporter transcription units (MRTUs) in 6-well plates using FuGene 6 reagent (Roche; 3 ml FuGene/1 mg DNA). The MRTU constructs are regulated by a cis-regulating element (promoter). Each RTU expresses a GAL4-UAS that regulates the transcription of a nearby target reporter gene sequence. A major difference between the CIS and TRANS system is that in CIS activities of endogenous TFs are measured, whereas the TRANS assay evaluates changes in activities of exogenous, chimeric NR-Gal4 proteins. […] At the end of 24 hour incubation, total RNA was isolated using TriZol reagent (Invitrogen). The isolated RNA is then reverse-transcribed using oligo(dT) primer and Mo-MLV reverse transcriptase (Invitrogen) with DNAse I (Ambion) treatment for 30 min. The one-tenth of the produced cDNA was amplified by PCR using Taq DNA polymerase (Invitrogen) and two reporter sequence-specific primers. The PCR products were fluorescently labeled by primer extension with 6-arboxyfluorescein (6-FAM) 5'-labeled reporter sequence-specific primer (2 min at 95 C, 20 s at 68 C and 10 min at 72 C) and these products were digested with 5U of HpaI (New England Biolabs) for 2h at 37 C. The fragments were purified using Qiaquick PCR columns (Qiagen), analyzed on an ABI 3130xL genetic analyzer (Applied Biosystems) with peak positions identified by using a set of X-rhodamine (ROX)-labeled MapMarker1000 molecular weight standards (BioVentures). The raw capillary electrophoresis data was processed using Attagraph software (Attagene).
SMILES,outcome,AC50
CC(C)(Oc1ccc(Cl)cc1)C(=O)O,inactive,–
CC(C)OC(=O)C(C)(C)Oc1ccc(C(=O)c2ccc(Cl)cc2)cc1,inactive,–
CC(C)(Oc1ccc(CCNC(=O)c2ccc(Cl)cc2)cc1)C(=O)O,inactive,–
CC(C)(Oc1ccc(C2CC2(Cl)Cl)cc1)C(=O)O (stereo unspecified),inactive,–
C[C@@H]1C[C@H]2[C@@H]3CCC4=CC(=O)C=C[C@]4(C)[C@@]3(F)[C@@H](O)C[C@]2(C)[C@@]1(O)C(=O)COP(=O)(O)O,–,0.00998 µM (active)
CC(c1cc2ccccc2s1)N(O)C(N)=O (stereo unspecified),–,34.3 µM (active)
C[C@]12C=CC(=O)C=C1CC[C@@H]1[C@@H]2C(=O)C[C@@]2(C)[C@H]1CC[C@]2(O)C(=O)CO,inactive,–
C=C(c1ccc(C(=O)O)cc1)c1cc2c(cc1C)C(C)(C)CCC2(C)C,inactive,–
Cc1cccc(Nc2cc(Cl)nc(SCC(=O)O)n2)c1C,inactive,–
CN(CCOc1ccc(CC2SC(=O)NC2=O)cc1)c1ccccn1 (stereo unspecified),–,30.8 µM (active)
Cc1ccc(C)c(OCCCC(C)(C)C(=O)O)c1,inactive,–
